# Screening data deposited in PubChem by National Center for Advancing Translational Sciences (NCATS).
# PLK1 PBD block: qHTS for Inhibitors of PLK1-PDB (polo-like kinase 1 - polo-box domain): Primary Screen. Serine/threonine-protein kinase PLK1 (Homo sapiens), P53350. Plk1 PBD binding of FITC phosphopeptide, fluorescence polarization. Potency, µM, inactives show max response, negative = inhibition, usual class: inhibitors. actives 2.8% (n = 360,000). AID 720504, 2013; note: potency is the fitted concentration of half-maximal effect; series mostly up to about 57 µM; nearly all actives have a fitted effect of over 65% in size
# CCT modulator: High-Throughput Screening for Modulators of Cytosolic Chaperonin Activity. purified chaperonin ATPase assay, HTRF ADP detection, 30 min. activity change, % (no concentration beside the values), hits read low. actives 0.3% (n = 360,000); in the data active = activity change below about -30%
#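 Nucleotide hydrolysis assay: TRiC at 20–40 nM final (set by batch activity) with 10 uM ATP, 30 min at 37 °C, in presence of 76 uM compound. Detection by competitive ADP HTRF, 30 min ambient.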
# G9a block: qHTS Assay for Inhibitors of Histone Lysine Methyltransferase G9a | Histone-lysine N-methyltransferase EHMT2 (Homo sapiens), Q96KQ7 | G9a H3K9 monomethylation, AlphaScreen, 2 h | Potency, µM (doses to about 102 µM), for the others: top-dose activity, negative = inhibition, actives largely listed as inhibitors | actives 8.8% (n = 350,000) | AID 504332, 2011; note: potency is the fitted concentration of half-maximal effect; nearly all actives have a fitted effect of over 75% in size
# Target sequence (Q96KQ7 913-1193 limits assumed): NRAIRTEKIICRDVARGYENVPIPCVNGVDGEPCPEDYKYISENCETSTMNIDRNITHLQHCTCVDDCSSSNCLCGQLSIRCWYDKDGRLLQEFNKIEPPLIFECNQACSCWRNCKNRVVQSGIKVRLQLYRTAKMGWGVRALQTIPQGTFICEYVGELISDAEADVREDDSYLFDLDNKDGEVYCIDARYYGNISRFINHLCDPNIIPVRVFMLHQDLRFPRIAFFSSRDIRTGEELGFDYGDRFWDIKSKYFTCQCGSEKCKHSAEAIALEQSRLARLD
#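 Step 1: enzyme (final 20 nM) with compound, 15 min RT. Step 2: substrate peptide 500 nM and SAM 20 uM, 2 h RT. Step 3: anti-H3K9me1 antibody and AlphaScreen beads, 10 min, then plate read.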
# VDR inh: Inhibitors of the vitamin D receptor (VDR): qHTS; VDR-SRC2-3 peptide fluorescence polarization, 2 h; AID 504847, 2011; actives 0.93% (n = 400,000); Vitamin D3 receptor (Homo sapiens), P11473; Potency, µM, without a hit: max response, negative = inhibition, usual class: inhibitors; note: potency is the fitted concentration of half-maximal effect
# Target sequence (P11473 whole entry, looked up): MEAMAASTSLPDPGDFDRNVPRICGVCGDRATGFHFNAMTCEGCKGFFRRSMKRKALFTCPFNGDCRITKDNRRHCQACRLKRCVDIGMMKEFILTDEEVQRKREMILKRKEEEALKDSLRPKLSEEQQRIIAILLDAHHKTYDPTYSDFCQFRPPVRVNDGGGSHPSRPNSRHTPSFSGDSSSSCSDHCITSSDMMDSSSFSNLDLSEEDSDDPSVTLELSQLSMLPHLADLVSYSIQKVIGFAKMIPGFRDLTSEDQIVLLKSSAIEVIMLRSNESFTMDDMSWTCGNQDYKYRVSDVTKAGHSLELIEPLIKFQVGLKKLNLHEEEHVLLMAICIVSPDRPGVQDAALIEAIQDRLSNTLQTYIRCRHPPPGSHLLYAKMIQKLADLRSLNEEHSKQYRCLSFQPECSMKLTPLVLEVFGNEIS
#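 FP read-out; VDR + SRC2-3 coactivator peptide; 23 nl compound by pintool; 2 h RT incubation; reagents held at 4 deg C, protected from light.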
# Mm-Cpn inhibitor: Inhibitors of TCP-1 ring complex (TRiC) of Methanococcus maripaludis (MmCpn): qHTS; Chaperonin Mm-Cpn (Methanococcus maripaludis); purified Mm-Cpn ATPase, ADP Transcreener TR-FRET; Potency, µM (doses to about 76.9 µM), inactives show at the top dose activity, negative = inhibition, most hits filed as inhibitors; actives 0.031% (n = 330,000); AID 504842, 2011; note: potency is the fitted concentration of half-maximal effect; nearly all actives have a fitted effect of over 80% in size
#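 Eu-cryptate anti-ADP/ADP-d2 competition gives a ratio inversely related to ADP. Enzyme at 25 nM was pre-exposed to compound for 10 min, then given 10 uM ATP for 30 min, 37°C throughout.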
# Sfp inh: qHTS Assay for Inhibitors of Bacillus subtilis Sfp phosphopantetheinyl transferase (PPTase). 4'-phosphopantetheinyl transferase ffp (Bacillus subtilis), Q9F4F7. Biochemical Sfp PPTase activity, qHTS. Potency, µM, without a hit: largest response in the series, negative = inhibition, most hits filed as inhibitors. actives 3.5% (n = 310,000);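 note: the enzyme is Sfp with the accession as filed and its product quenches rhodamine fluorescence; potency is the fitted concentration of half-maximal effect; 0% = enzyme reaction without inhibitor and -100% = no enzyme wells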
#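 Reaction rates are the 30-min fluorescence difference (ex 525, em 598 nm) in wells containing 15 nM Sfp, 5 uM rhodamine-CoA and 12.5 uM BHQ-2-YbbR at pH 7.6 with 10 mM MgCl2.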
# Numbers without * were called inactive; ? = inconclusive; nt = no result shown; ! = not confirmed by another sample; [ ] = another dose, or the depositor's remark. Rows were chosen to be rich in hits. Some 10% of all compounds tested hit in one or more screens of this group. Unless noted, calls come from the whole dose curve; as a rule, active = well fitted curve in the direction sought with a large enough effect; inconclusive = small, poorly fitted or top-dose-only effect, or another doubt; inactive = no such curve, though single readings can be large; an effect the other way counts as inactive or inconclusive. Unless noted, % is set by controls: 0 for no effect and ±100 for the full control effect.
SMILES,PLK1 PBD block,CCT modulator,G9a block,VDR inh,Mm-Cpn inhibitor,Sfp inh
COc1ccc(/C=C/C(=O)c2cccs2)c(OC)c1,nt,nt,nt,11.2µM*,nt,?
COc1cc(Nc2nc(-c3ccccc3)c3cc(C)ccc3n2)cc(OC)c1OC,?,0.1,39.8µM*,-12.6%,1.0%,-25.7%
O=C(CCS(=O)(=O)c1nc(-c2ccc3c(c2)OCO3)cc(C(F)(F)F)n1)Nc1ccccc1F,nt,nt,-6.7%[59 µM],39.8µM*,nt,nt
CCCCNC(=O)c1cnc2c(-c3ccc(OCC)c(OCC)c3)c(C)nn2c1-c1ccccc1,nt,nt,0.2%[59 µM],18.5%,nt,nt
CC1=C(C(=O)OC(C)C)C(c2cccc([N+](=O)[O-])c2)C(C(=O)OC2CN(C(c3ccccc3)c3ccccc3)C2)=C(N)N1 (configuration not stated),nt,nt,-7.1%[12.7 µM],11.5%,nt,35.2%
Cc1ccc(-n2c3c(c(=O)[nH]c2=O)C(NS(=O)(=O)c2ccc(Cl)cc2)(C(F)(F)F)C(=O)N3)cc1 (configuration not stated),-8.1%,0.6,50.1µM*!,-2.2%,0.0%,12.5%
NC(=O)C1O[C@@H](O)[C@H](O)[C@@H](O)[C@H]1O (some centres not stated),nt,nt,nt,4.6%,nt,15.5%
O=C(COC(=O)/C=C/c1ccc(Br)o1)Nc1ccc2[nH]c(=O)[nH]c2c1,nt,nt,35.5µM*,nt,-1.7%,nt
COCCCn1c(-c2ccco2)nc2ccccc2c1=O,-8.4%,0.9,-0.9%[59 µM],-6.6%,-3.2%,17.0%
Cc1ccc(NC(=O)CSc2[nH]c(=O)ncc2C)cc1,nt,nt,8.4%[59 µM],5.2%,nt,nt
CCC1Nc2ccccc2-c2nnc(SC)nc2O1 (configuration not stated),-1.7%,2.6,?,3.9%,-0.9%,18.3%
CCC(C)(C)c1ccc(OCCCC[n+]2ccccc2)c(C(C)(C)CC)c1,-11.9%,-0.1,?,-14.6%,2.1%,50.1µM*
Cn1c(=O)cc(SCC(=O)N2CCN(c3ccc(F)cc3)CC2)c2ccc(Cl)cc21,nt,nt,-0.6%[59 µM],-20.6%,nt,nt
CCOc1ccccc1NC(=O)C1CCCN(c2ncnc3onc(-c4ccc(F)cc4)c23)C1 (configuration not stated),nt,nt,-0.6%[59 µM],15.9%,nt,nt
CCCCCCC1Cc2cc(OC)c(OC)cc2C(C(C(=O)OCC)C(=O)OCC)O1 (configuration not stated),nt,nt,nt,nt,nt,4.0%
CCCCCCCCCc1nc(N)n[nH]1,-8.5%,-3.9,nt,-4.7%,-9.7%,9.0%
CCOc1ccc(OCC)c(NS(=O)(=O)c2cc(Br)cc3c2N(C(C)=O)C(C)C3)c1 (configuration not stated),nt,nt,-43.5%[59 µM],-4.8%,nt,nt
COc1cccc(-n2c(SC)nnc2-c2c[nH]c3ccccc23)c1,0.9%,-1.3,?,-3.0%,0.1%,-9.6%
O=C(c1cc2c(=O)n3ccccc3nc2s1)N1CCc2ccccc2C1,nt,nt,39.8µM*,nt,-2.2%,?
CC(=O)Nc1c2c3c(cccc3n(C)c1=O)C(=O)c1ccccc1-2,-19.8%,-1.3,46.1%[59 µM],16.1%,-2.4%,-24.4%
CCCN1CCCc2cc(CN(CCCN3CCOCC3)C(=O)Nc3ccc(Cl)c(Cl)c3)ccc21,nt,nt,11.2µM*,6.9%,nt,nt
Cc1cc(NS(=O)(=O)c2ccc(NC(=O)COc3c(C)cc(Br)cc3C)cc2)no1,-21.3%,1.0,56.2µM*!,-0.6%,2.2%,-7.8%
FC(F)(F)c1ccc(/C=N/n2c(COc3ccccc3)n[nH]c2=S)cc1,26.7µM*,-3.3,-4.6%[2.33 µM],-12.6%,-0.6%,?
COc1ccc(/C(C)=N/N=C2/NC(=O)CC(C(=O)O)S2)cc1 (configuration not stated),11.9µM*,-2.1,11.7%[59 µM],?,4.6%,4.6%
COc1ccc2nc(-c3ccco3)c(-c3ccco3)nc2c1,?,0.0,?,?,-3.3%,7.08µM*
SMILES,PLK1 PBD block,CCT modulator,G9a block,VDR inh,Mm-Cpn inhibitor,Sfp inh
S=c1[nH]c(-c2ccccc2)cn1/N=C/c1ccc(Br)cc1,-14.0%,-0.7,12.6µM*,?,-3.7%,10.6%
c1ccc2[nH]c(NC3=NCCC3)nc2c1,-11.7%,-97.6*,91.0%[59 µM],3.0%,0.1%,-8.1%
O=c1oc2cc(O)ccc2cc1S(=O)(=O)c1ccccc1,-13.4%,-6.7,52.7%,-7.1%,-6.7%,6.1%
C=CCOc1c(Br)cc(/C=N/n2c(CC)n[nH]c2=S)cc1Br,-16.7%,1.3,?,14.6%,2.7%,79.4µM*
COc1cccc([C@@H]2Oc3ccc(OC)cc3C(=O)[C@H]2OC(=O)NCc2ccco2)c1,nt,nt,nt,-6.7%,nt,-2.2%
CCCCCCn1c(SCCN2CCOCC2)nc2c1c(=O)[nH]c(=O)n2C,-16.8%,2.0,-8.5%[59 µM],-15.1%,-5.5%,-6.2%
N#C/C(=C\c1cccs1)C(=O)c1ccccc1,6.7µM*,-0.8,-44.3%,-14.1%,0.0%,-6.8%
O=c1cc(-c2ccc(F)cc2)nc(SCc2nc(-c3cccc(Cl)c3)no2)[nH]1,nt,nt,-51.6%[59 µM],10.2%,nt,nt
CCn1c2ccccc2c2nnc(NN)nc21,-10.5%,0.3,?,1.8%,-0.4%,-12.4%
CCC(=O)Nc1nc(C)c(-c2csc(Nc3ccc(C(=O)O)cc3)n2)s1,?,-2.6,50.1µM*,-15.4%,-7.6%,?
COc1ccc(C2CC(c3c(O)cc(C)oc3=O)=NCCS2)c(OC)c1 (configuration not stated),-4.0%,0.4,?,-6.0%,1.2%[15.4 µM],-0.7%
COCCCN=C(c1ccco1)n1c(=S)nc(-c2ccco2)n(CCCOC)c1=S,18.9µM*,-2.1,7.94µM*,?,-0.6%,11.2µM*
COc1ccccc1CCNC(=O)CCc1c(C)c2cc3c(C)coc3cc2oc1=O,nt,nt,-20.9%[59 µM],19.3%,nt,nt
Cc1[nH]n(-c2ccccc2)c(=O)c1/C=N/NC(=O)c1cccc(F)c1,-5.6%,1.3,25.1µM*,-2.0%,?,1.1%
Cc1ccc(OCCSc2nc3ccc(NC(=O)c4ccc5c(c4)OCO5)cc3s2)cc1,nt,nt,-4.6%[59 µM],13.7%,nt,nt
